Assay results reported in the supplement of paper PMC10849652.
Targets with a hit are over-represented here; the source holds about 7,900 in all. About 0.6% of all pairs of compound and target were hits.

compound: CCn1cc(-c2ccnc3[nH]c(-c4cccc(CN(C)C)c4)cc23)c(-c2ccc(NC(=O)N(C)C)cc2)n1; test: log2 fold change, soluble protein after heating vs DMSO (PISA); higher = thermal stabilisation; K562 cells, 10 uM, 30 min; active = over 0.2 and 3.5 SD of the protein, either way, in both replicates (recomputed)
Procedure, shortened: (§1)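 K562 cells at 2×10^6 cells/mL were treated with 10 μM compound for 30 min. Aliquots were heated for 3 min across 48°C-58°C, pooled, and extracted in PBS with 0.5% NP-40 at 4°C; soluble protein was the supernatant after 21,000xg for 90 min. Soluble protein was quantified by TMTpro 16plex LC-MS/MS with channel sums equalised, and reported as log2 fold change in thermal stability against DMSO controls, with values from duplicates.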

UniProt Q8N122, sequence (Q8N122 whole entry, looked up): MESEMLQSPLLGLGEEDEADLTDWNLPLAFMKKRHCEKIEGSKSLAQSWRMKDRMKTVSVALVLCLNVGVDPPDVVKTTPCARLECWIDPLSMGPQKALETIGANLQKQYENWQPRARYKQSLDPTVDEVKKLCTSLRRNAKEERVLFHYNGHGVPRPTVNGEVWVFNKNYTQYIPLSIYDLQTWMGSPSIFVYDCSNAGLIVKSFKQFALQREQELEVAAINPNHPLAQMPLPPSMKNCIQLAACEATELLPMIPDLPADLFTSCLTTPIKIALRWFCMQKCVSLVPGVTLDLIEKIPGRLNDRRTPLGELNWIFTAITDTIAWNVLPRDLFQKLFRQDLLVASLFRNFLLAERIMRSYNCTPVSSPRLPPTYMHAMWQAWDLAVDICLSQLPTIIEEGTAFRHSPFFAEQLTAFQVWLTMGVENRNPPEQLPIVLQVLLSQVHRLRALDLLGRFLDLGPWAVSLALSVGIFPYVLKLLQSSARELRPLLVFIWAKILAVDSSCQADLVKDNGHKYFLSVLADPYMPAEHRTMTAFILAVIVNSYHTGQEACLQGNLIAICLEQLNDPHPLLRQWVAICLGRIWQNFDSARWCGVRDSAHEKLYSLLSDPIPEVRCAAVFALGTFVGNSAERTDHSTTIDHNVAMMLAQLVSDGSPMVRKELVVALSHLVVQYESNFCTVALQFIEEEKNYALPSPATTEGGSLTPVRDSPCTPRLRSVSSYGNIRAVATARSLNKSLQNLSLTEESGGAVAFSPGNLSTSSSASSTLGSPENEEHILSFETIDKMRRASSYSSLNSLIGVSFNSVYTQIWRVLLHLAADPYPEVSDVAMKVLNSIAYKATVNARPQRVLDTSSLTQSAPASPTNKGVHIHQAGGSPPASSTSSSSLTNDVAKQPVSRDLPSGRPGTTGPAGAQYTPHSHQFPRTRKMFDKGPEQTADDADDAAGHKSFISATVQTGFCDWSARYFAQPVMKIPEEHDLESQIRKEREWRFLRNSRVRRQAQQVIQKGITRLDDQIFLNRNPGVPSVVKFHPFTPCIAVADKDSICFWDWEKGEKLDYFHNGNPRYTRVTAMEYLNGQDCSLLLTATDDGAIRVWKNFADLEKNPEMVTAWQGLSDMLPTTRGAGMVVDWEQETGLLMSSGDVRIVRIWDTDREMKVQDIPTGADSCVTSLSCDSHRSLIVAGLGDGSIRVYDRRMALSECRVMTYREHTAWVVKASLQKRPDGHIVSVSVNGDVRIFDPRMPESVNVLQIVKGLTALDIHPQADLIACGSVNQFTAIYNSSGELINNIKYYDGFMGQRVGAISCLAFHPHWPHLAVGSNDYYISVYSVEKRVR
UniProt P49792, sequence (P49792 whole entry, looked up): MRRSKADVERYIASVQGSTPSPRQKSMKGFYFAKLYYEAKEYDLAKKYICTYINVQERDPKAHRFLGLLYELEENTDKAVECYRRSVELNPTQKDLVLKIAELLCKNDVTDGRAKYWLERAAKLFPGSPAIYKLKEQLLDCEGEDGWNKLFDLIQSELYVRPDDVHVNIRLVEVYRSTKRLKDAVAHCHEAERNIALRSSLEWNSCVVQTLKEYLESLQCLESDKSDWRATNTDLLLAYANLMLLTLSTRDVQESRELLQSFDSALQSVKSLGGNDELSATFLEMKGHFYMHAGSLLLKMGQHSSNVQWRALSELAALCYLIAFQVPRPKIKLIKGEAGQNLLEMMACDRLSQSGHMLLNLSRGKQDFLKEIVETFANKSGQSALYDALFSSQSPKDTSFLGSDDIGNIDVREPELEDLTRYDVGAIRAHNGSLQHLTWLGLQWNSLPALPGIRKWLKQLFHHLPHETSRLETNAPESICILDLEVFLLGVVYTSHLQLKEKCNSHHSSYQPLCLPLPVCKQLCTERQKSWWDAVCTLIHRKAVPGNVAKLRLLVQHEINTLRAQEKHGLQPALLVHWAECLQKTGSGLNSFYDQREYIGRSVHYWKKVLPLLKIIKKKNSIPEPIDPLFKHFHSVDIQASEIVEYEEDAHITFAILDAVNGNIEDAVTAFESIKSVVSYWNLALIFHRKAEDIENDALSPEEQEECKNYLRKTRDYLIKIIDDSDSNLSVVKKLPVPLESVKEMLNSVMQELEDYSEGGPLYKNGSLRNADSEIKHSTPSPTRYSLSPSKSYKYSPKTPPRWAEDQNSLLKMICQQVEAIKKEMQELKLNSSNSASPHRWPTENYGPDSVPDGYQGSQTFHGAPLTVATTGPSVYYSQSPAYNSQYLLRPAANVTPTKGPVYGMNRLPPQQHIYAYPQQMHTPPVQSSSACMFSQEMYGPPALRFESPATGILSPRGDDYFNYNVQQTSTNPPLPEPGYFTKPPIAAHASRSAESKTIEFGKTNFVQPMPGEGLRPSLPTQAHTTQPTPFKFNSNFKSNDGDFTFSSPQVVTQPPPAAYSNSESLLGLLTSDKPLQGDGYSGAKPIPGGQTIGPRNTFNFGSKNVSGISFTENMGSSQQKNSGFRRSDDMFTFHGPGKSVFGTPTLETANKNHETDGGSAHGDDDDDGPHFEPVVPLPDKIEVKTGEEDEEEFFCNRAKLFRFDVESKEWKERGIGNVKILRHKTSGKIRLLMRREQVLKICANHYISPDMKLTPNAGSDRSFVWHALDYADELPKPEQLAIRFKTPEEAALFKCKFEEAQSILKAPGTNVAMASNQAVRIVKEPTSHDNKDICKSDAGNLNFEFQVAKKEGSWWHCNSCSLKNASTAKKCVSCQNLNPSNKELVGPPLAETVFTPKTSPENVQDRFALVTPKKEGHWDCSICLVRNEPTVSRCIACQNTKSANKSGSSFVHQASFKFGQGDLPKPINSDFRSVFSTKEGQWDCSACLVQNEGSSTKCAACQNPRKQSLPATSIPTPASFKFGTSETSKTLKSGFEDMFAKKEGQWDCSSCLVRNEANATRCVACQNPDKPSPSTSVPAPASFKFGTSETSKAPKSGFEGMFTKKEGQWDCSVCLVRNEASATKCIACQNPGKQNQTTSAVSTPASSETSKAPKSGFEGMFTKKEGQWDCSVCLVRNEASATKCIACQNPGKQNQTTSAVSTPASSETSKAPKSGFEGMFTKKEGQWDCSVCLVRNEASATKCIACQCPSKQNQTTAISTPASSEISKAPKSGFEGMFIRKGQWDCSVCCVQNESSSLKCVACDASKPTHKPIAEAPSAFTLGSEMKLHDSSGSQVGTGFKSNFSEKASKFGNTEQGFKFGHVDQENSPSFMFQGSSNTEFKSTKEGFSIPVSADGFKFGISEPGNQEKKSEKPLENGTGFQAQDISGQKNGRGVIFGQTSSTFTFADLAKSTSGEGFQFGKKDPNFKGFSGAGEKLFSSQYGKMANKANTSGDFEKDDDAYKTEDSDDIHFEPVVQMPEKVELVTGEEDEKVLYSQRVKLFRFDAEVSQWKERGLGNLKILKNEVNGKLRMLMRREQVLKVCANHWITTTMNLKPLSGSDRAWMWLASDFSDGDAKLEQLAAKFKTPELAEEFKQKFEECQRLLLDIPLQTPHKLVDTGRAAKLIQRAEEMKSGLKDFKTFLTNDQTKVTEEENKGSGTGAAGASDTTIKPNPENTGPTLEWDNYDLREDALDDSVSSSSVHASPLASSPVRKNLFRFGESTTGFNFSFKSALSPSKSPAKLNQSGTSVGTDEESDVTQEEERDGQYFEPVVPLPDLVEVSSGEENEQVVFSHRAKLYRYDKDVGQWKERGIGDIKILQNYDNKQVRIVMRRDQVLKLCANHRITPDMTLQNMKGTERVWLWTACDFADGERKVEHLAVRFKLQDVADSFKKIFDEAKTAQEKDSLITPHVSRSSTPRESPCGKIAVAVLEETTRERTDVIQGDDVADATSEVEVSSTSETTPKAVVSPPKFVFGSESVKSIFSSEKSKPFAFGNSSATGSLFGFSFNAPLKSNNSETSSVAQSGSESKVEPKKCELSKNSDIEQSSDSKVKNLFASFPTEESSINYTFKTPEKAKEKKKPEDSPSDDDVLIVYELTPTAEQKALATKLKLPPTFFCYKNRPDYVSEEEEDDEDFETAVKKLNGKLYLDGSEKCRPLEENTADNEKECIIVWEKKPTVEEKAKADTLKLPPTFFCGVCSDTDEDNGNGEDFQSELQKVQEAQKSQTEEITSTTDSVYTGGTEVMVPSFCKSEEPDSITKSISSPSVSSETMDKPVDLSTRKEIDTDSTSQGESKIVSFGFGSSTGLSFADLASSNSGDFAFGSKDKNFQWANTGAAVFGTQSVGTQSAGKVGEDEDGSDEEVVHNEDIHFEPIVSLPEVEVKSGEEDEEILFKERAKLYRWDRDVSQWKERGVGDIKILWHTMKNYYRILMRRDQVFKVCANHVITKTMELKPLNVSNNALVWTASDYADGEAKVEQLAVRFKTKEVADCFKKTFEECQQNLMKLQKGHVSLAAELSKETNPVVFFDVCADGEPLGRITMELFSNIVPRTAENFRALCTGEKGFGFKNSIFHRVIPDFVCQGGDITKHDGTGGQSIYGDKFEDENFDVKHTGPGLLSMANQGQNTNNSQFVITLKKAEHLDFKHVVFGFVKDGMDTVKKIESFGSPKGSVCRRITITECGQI
UniProt O14730, sequence (O14730 whole entry, looked up): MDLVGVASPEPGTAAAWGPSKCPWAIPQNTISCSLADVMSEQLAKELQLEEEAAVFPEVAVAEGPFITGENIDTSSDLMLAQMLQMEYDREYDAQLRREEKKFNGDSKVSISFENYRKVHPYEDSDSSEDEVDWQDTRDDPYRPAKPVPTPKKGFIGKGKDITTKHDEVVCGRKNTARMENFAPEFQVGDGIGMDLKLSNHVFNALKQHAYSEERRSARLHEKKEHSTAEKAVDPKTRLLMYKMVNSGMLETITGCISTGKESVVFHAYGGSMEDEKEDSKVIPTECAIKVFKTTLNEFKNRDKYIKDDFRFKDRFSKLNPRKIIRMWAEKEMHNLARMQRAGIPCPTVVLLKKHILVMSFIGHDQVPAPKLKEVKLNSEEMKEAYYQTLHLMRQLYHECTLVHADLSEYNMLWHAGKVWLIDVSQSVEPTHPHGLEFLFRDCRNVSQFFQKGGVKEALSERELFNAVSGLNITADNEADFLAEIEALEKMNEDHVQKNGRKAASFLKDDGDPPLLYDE

log2 fold change, inactive:
RUNX1 isoform 8 (UniProt Q01196) -0.089
RPS12 (UniProt P25398) 0.063
SLC18B1 (UniProt Q6NT16) -0.005
SHROOM2 (UniProt Q13796) -0.072
RNASEH2A (UniProt O75792) -0.061
RIPK1 (UniProt Q13546) 0.041
SERPINA7 (UniProt P05543) 0.036
SH3GL1 (UniProt Q99961) -0.028
RMC1 (UniProt Q96DM3) 0.042
SGPL1 (UniProt O95470) 0.009
RSPRY1 (UniProt Q96DX4) -0.034
SELENOH (UniProt Q8IZQ5) -0.051
SCD (UniProt O00767) 0.036
SKP1 (UniProt P63208) -0.035
SENP6 (UniProt Q9GZR1) -0.022
RPP25L (UniProt Q8N5L8) 0.059
RHOA (UniProt P61586) 0.071
RRS1 (UniProt Q15050) 0.143
RPS2 (UniProt P15880) 0.119
RB1 (UniProt P06400) -0.05
RBM12 (UniProt Q9NTZ6) -0.049
SASH1 (UniProt O94885) 0.027
RCC1 isoform 2 (UniProt P18754) -0.02
RBM26 isoform 2 (UniProt Q5T8P6) -0.069
SETD3 (UniProt Q86TU7) -0.002
RANBP2 (UniProt P49792) 0.099
RDH13 (UniProt Q8NBN7) -0.058
SAAL1 (UniProt Q96ER3) 0.025
SDHAF2 (UniProt Q9NX18) 0.06
RPS18 (UniProt P62269) 0.057
RPTOR (UniProt Q8N122) -0.08
RELA (UniProt Q04206) -0.043
RPS6KA1 isoform 2 (UniProt Q15418) -0.146
RIOK3 (UniProt O14730) -0.053

compound: CN(C)CC(=O)Nc1ccc2[nH]c(=O)c3ccccc3c2c1; test: as above
Procedure, shortened: as §1

log2 fold change, inactive:
RUNX1 isoform 8 (UniProt Q01196) 0.06
RPS12 (UniProt P25398) -0.028
SLC18B1 (UniProt Q6NT16) -0.134
SHROOM2 (UniProt Q13796) -0.021
RNASEH2A (UniProt O75792) -0.118
RIPK1 (UniProt Q13546) 0.08
SERPINA7 (UniProt P05543) -0.123
SH3GL1 (UniProt Q99961) 0.091
RMC1 (UniProt Q96DM3) -0.023
SGPL1 (UniProt O95470) -0.023
RSPRY1 (UniProt Q96DX4) -0.014
SELENOH (UniProt Q8IZQ5) 0.041
SCD (UniProt O00767) 0.008
SKP1 (UniProt P63208) -0.019
SENP6 (UniProt Q9GZR1) -0.017
RPP25L (UniProt Q8N5L8) -0.074
RHOA (UniProt P61586) -0.025
RRS1 (UniProt Q15050) -0.029
RPS2 (UniProt P15880) -0.108
RB1 (UniProt P06400) 0.008
RBM12 (UniProt Q9NTZ6) 0.053
SASH1 (UniProt O94885) 0.042
RCC1 isoform 2 (UniProt P18754) 0.168
RBM26 isoform 2 (UniProt Q5T8P6) 0.072
SETD3 (UniProt Q86TU7) -0.02
RANBP2 (UniProt P49792) 0.026
RDH13 (UniProt Q8NBN7) 0.051
SAAL1 (UniProt Q96ER3) -0.025
SDHAF2 (UniProt Q9NX18) -0.004
RPS18 (UniProt P62269) -0.036
RPTOR (UniProt Q8N122) 0.03
RELA (UniProt Q04206) -0.019
RPS6KA1 isoform 2 (UniProt Q15418) 0.026
RIOK3 (UniProt O14730) -0.011

compound: CN(CCOC1=CC=C(C=C1)C[C@H]2C(=O)NC(=O)S2)C3=CC=CC=N3 (racemic) [rosiglitazone]; test: as above
Procedure, shortened: as §1

log2 fold change, inactive:
RUNX1 isoform 8 (UniProt Q01196) 0.032
RPS12 (UniProt P25398) -0.037
SLC18B1 (UniProt Q6NT16) -0.044
SHROOM2 (UniProt Q13796) 0.058
RNASEH2A (UniProt O75792) 0.013
RIPK1 (UniProt Q13546) 0.111
SERPINA7 (UniProt P05543) -0.014
SH3GL1 (UniProt Q99961) 0.062
RMC1 (UniProt Q96DM3) 0.005
SGPL1 (UniProt O95470) -0.061
RSPRY1 (UniProt Q96DX4) 0.011
SELENOH (UniProt Q8IZQ5) -0.002
SCD (UniProt O00767) -0.023
SKP1 (UniProt P63208) -0.02
SENP6 (UniProt Q9GZR1) 0.004
RPP25L (UniProt Q8N5L8) -0.093
RHOA (UniProt P61586) -0.057
RRS1 (UniProt Q15050) -0.147
RPS2 (UniProt P15880) -0.092
RB1 (UniProt P06400) 0.009
RBM12 (UniProt Q9NTZ6) 0.087
SASH1 (UniProt O94885) 0.044
RCC1 isoform 2 (UniProt P18754) 0.053
RBM26 isoform 2 (UniProt Q5T8P6) 0.094
SETD3 (UniProt Q86TU7) 0.015
RANBP2 (UniProt P49792) 0.03
RDH13 (UniProt Q8NBN7) 0.013
SAAL1 (UniProt Q96ER3) 0.051
SDHAF2 (UniProt Q9NX18) 0.02
RPS18 (UniProt P62269) -0.11
RPTOR (UniProt Q8N122) 0.034
RELA (UniProt Q04206) 0.039
RPS6KA1 isoform 2 (UniProt Q15418) 0.044
RIOK3 (UniProt O14730) 0.024
